# Data as given in paper PMC4552634, “A New Set of Chemical Starting Points with Plasmodium falciparum Transmission-Blocking Potential for Antimalarial Drug Discovery” (PLoS ONE, 2015).
# Hit rate of the full screen: of about 13,000 compounds, about 3,200 (25%) showed an effect of 50% or more. The list shows a part of the results.
# System: P. falciparum stage V gametocytes
# Design: BacTiter-Glo ATP luminescence viability of purified stage V gametocytes in 384-well plates, per cent inhibition versus DMSO
# Conditions: 48 h, 5 µM; inhibitor
row,SMILES,% Inhibition
1,CC(C)C[C@@H]1C(=O)N[C@H](C2Cc3ccccc3C2)C(=O)N1[C@@H](C(=O)O)c1ccc(F)cc1F [TCMDC-138777],-24.68%
2,NC12CC3CC(CC(C3)C1)C2 [TCMDC-125869],6.577%
3,CNC(=O)c1ccccc1Nc1nc(Nc2cccnc2)ncc1C [TCMDC-134211],33.23%
4,COc1cccc(OC)c1CN1CCC(N(C)CCCCCCCCCN2CCC(OC(=O)Nc3ccccc3-c3ccccc3)CC2)CC1 [TCMDC-134690],126.7%
5,CN(Cc1cccc(O)c1)C1CCN(c2cc(NC(=O)c3ccc(F)cc3)ccn2)C1 (stereo not drawn) [TCMDC-134955],-27.34%
6,Cc1cc(NN=Cc2cccc(Cl)c2)c2ccccc2n1 [TCMDC-142060],-14.77%
7,COc1ccccc1-c1nc2c(ccc3nc(N)nc(N)c32)[nH]1 [TCMDC-137976],123.3%
8,CCC(=Cc1cccc([N+](=O)[O-])c1)C(=O)NCC1CCN(c2nc(N)c3cc(OC)c(OC)cc3n2)CC1.Cl [TCMDC-138165],19.29%
9,CNc1nc(N/N=C/c2cc3c(cc2[N+](=O)[O-])OCO3)nc(Nc2cccc(C(F)(F)F)c2)n1 [TCMDC-124216],15.24%
10,CC(Oc1cc(-n2cnc3ccc(NC(=O)CCN4CCCCC4)cc32)sc1C(N)=O)c1ccccc1Cl (centres unmarked) [TCMDC-135370],69.65%
11,CCCC(C)Nc1nc(C)cc(N[C@@H](Cc2ccccc2)C(=O)NCc2ccc(C)cc2)n1 (some centres unmarked) [TCMDC-134894],-11.47%
12,C#CCN(Cc1cc2c(=O)[nH]c(N)nc2cc1C)c1ccc(C(=O)N[C@@H](CCC(=O)O)C(=O)O)cc1 [TCMDC-132041],1.845%
13,CCOC(=O)C(NC(=O)Cc1ccccc1)C(C)C (centres unmarked) [TCMDC-131334],-5.463%
14,COc1cc(C)nc2ccc(NC(=O)c3cc(C(F)(F)F)cc(C(F)(F)F)c3)cc12 [TCMDC-139381],-62.94%
15,CC1(C)[C@H]2CC[C@@H](CNc3nc(NCCc4cnc[nH]4)nc(Nc4ccc(Oc5ccccc5)cc4)n3)[C@@H]1C2 [TCMDC-139744],-37.07%
16,O=C(Cn1c(CCc2cccc(F)c2F)cc(=O)c2cccnc21)N(CCN1CCCC1)Cc1ccc(-c2ccc(C(F)(F)F)cc2)cc1 [TCMDC-141463],53.17%
17,Cn1cncc1-c1ccc2ncnc(Nc3ccc(OCc4ccccc4)cc3)c2c1 [TCMDC-137504],-32.31%
